High-throughput results from PubChem.
GDH-TPI inh: inhibits GDH-TPI coupling enzymes, artifact for Mtb FBA screen; GDH-TPI coupled enzyme counterscreen, NADH absorbance; inhibition, % at 4.8 µM; AID 588335; 360,000 compounds, 1.2% hits; in the data active = inhibition above about 30%
FBA Mtb inh: inhibitors of M. tuberculosis fructose-bisphosphate aldolase; P9WQA3; purified M. tuberculosis FBA, fluorescence read-out; inhibition, % at 1 µM; 360,000 compounds, 2.3% hits; AID 588726; in the data active = inhibition above about 27%
Target sequence (P9WQA3 whole entry, looked up): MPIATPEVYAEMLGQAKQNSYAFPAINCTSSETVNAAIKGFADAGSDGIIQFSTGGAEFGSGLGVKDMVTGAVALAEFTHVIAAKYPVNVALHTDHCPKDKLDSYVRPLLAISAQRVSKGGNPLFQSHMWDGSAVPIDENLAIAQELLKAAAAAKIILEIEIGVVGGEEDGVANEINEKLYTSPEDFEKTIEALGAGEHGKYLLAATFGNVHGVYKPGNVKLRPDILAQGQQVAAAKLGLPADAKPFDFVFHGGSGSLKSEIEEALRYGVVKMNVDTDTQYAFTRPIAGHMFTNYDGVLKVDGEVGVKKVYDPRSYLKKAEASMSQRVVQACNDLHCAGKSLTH
BoNT A protease: inhibitors of Botulinum neurotoxin A light chain protease; 360,000 compounds, 0.17% hits; AID 588499; inhibition, % at 10 µM; multiplex microsphere protease substrate cleavage, flow cytometry
BoNT F protease: blocks Botulinum neurotoxin F light chain protease; Multiplex microsphere protease cleavage assay, flow cytometry; inhibition, % at 10 µM; 360,000 compounds, 0.22% hits; in the data active = inhibition above about 35%, passing the limit was not always enough; inconclusive = no clear call, values can overlap the other calls
Anthrax LF inh2: anthrax lethal factor protease inhibition; multiplex microsphere protease cleavage assay, LF; inhibition, % at 10 µM; 360,000 compounds, 0.12% hits
Autofluor counter: compound fluorescence in toxin protease inhibitor counterscreen; AID 624483; compound autofluorescence counterscreen, microsphere flow cytometry; active compounds read high; 360,000 compounds, 3.1% hits; fluorescence intensity (no concentration beside the values); in the data active = fluorescence intensity above about 16000; inconclusive = no clear call, values can overlap the other calls
A number is an active result. Most compounds without a hit are left out; they make up all but 6.7% or so of the library. Cut-off read from the data, not from the text of the source, unless noted: active = inhibition above about 30%; inconclusive = no clear call, values can overlap the other calls; inactive = below that.

What do the screens show for `COc1ccc(C2(CNC(C)=O)CCOCC2)cc1OC`?
GDH-TPI inh: inactive; FBA Mtb inh: inactive; BoNT A protease: inactive; BoNT F protease: inactive; Anthrax LF inh2: inactive; Autofluor counter: inactive

Results for Cc1cc(=O)oc(C)c1C(=O)NCC1CCCO1 (stereo not drawn) ?
GDH-TPI inh: inactive; FBA Mtb inh: inactive; BoNT A protease: inactive; BoNT F protease: inactive; Anthrax LF inh2: inactive; Autofluor counter: inactive

Results for CC(=O)N1CCN=C1SCc1ccc(C(F)(F)F)cc1 ?
GDH-TPI inh: inactive; FBA Mtb inh: inactive; BoNT A protease: inactive; BoNT F protease: inactive; Anthrax LF inh2: inactive; Autofluor counter: inactive

How did COC(=O)C1=CN(Cc2ccccc2)C=C(C(=O)OC)C1c1ccc(O)c(OC)c1 do in these assays?
GDH-TPI inh: inactive; FBA Mtb inh: inactive; BoNT A protease: inactive; BoNT F protease: inactive; Anthrax LF inh2: inactive; Autofluor counter: inactive

How did Cc1ccc(NC(=O)C(=O)NCc2ccc(/C=C(/C#N)C(=O)NCc3cccnc3)o2)cc1C do in these assays?
GDH-TPI inh: 33.7; FBA Mtb inh: inactive; BoNT A protease: inactive; BoNT F protease: inactive; Anthrax LF inh2: inactive; Autofluor counter: inactive

How did N=c1c(S(=O)(=O)c2ccc(Cl)cc2)cc2c(=O)n3ccccc3nc2n1CCc1ccccc1 do in these assays?
GDH-TPI inh: inactive; FBA Mtb inh: inactive; BoNT A protease: inactive; BoNT F protease: inactive; Anthrax LF inh2: inactive; Autofluor counter: inactive

What do the screens show for `Cc1cccn2c(=O)c3cc(C#N)c(=NC(=O)c4ccncc4)n(CCCOC(C)C)c3nc12`?
GDH-TPI inh: inactive; FBA Mtb inh: inactive; BoNT A protease: inactive; BoNT F protease: inactive; Anthrax LF inh2: inactive; Autofluor counter: inactive

What do the screens show for `O=C(CN1CCCC1)Nc1ccc(F)cc1`?
GDH-TPI inh: inactive; FBA Mtb inh: inactive; BoNT A protease: inactive; BoNT F protease: inactive; Anthrax LF inh2: inactive; Autofluor counter: inactive

How did COc1ccc(OC)c(S(=O)(=O)NC2CCCCC2)c1 do in these assays?
GDH-TPI inh: inactive; FBA Mtb inh: inactive; BoNT A protease: inactive; BoNT F protease: inactive; Anthrax LF inh2: inactive; Autofluor counter: 22696

What do the screens show for `COc1ccc2cc3cc(C(=O)N4CCN(c5ccccc5)CC4)oc3nc2c1`?
GDH-TPI inh: inactive; FBA Mtb inh: inactive; BoNT A protease: inactive; BoNT F protease: inactive; Anthrax LF inh2: inactive; Autofluor counter: inactive

What do the screens show for `O=c1[nH]c(=S)n(-c2ccccc2)c(O)c1/C=N/N1CCCCC1c1cccnc1` (stereo not drawn)?
GDH-TPI inh: 51.9; FBA Mtb inh: inactive; BoNT A protease: inactive; BoNT F protease: inactive; Anthrax LF inh2: inactive; Autofluor counter: inactive

How did CC(C)CNC(=O)COc1ccccc1[N+](=O)[O-] do in these assays?
GDH-TPI inh: inactive; FBA Mtb inh: inactive; BoNT A protease: inactive; BoNT F protease: inactive; Anthrax LF inh2: inactive; Autofluor counter: inactive

How did COc1cccc(/C=N/n2cnc3ccccc32)c1OC do in these assays?
GDH-TPI inh: inactive; FBA Mtb inh: inactive; BoNT A protease: inactive; BoNT F protease: inactive; Anthrax LF inh2: inactive; Autofluor counter: 16900

How did COCCn1c(SCC(=O)N2CCCc3ccccc32)nc2ccccc2c1=O do in these assays?
GDH-TPI inh: inactive; FBA Mtb inh: inactive; BoNT A protease: inactive; BoNT F protease: inactive; Anthrax LF inh2: inactive; Autofluor counter: inactive

How did CCOC(=O)Cn1c(=O)c2c(nc(N3CCCCC3)n2C)n(C)c1=O do in these assays?
GDH-TPI inh: inactive; FBA Mtb inh: inactive; BoNT A protease: inactive; BoNT F protease: inactive; Anthrax LF inh2: inactive; Autofluor counter: inactive

Results for CCOC(=O)C1=C(CSc2nccn2C)NC(=O)NC1c1cc(C)ccc1C (stereo not drawn) ?
GDH-TPI inh: inactive; FBA Mtb inh: inactive; BoNT A protease: inconclusive; BoNT F protease: inactive; Anthrax LF inh2: inactive; Autofluor counter: 16485

What do the screens show for `Cc1cc2oc(=O)cc(CN3CCOCC3)c2cc1C`?
GDH-TPI inh: inactive; FBA Mtb inh: inactive; BoNT A protease: inactive; BoNT F protease: inactive; Anthrax LF inh2: inactive; Autofluor counter: inactive

Results for S=C(NCc1cccs1)Nc1cc(Cl)cc(Cl)c1 ?
GDH-TPI inh: inactive; FBA Mtb inh: inactive; BoNT A protease: inactive; BoNT F protease: inactive; Anthrax LF inh2: inactive; Autofluor counter: inactive

Results for O=C(CSc1nc2ccccc2[nH]1)NCCCn1ccnc1 ?
GDH-TPI inh: inactive; FBA Mtb inh: inactive; BoNT A protease: inactive; BoNT F protease: inactive; Anthrax LF inh2: inactive; Autofluor counter: 16490

What do the screens show for `CCCCc1cc(=O)oc2c3c(cc(OCC(=O)NCCCO)c12)OC(C)(C)CC3`?
GDH-TPI inh: inactive; FBA Mtb inh: active; BoNT A protease: inactive; BoNT F protease: inactive; Anthrax LF inh2: inactive; Autofluor counter: inactive

Results for N#CCCCCn1ccc(NC(=O)c2ccc(Cl)cc2O)n1 ?
GDH-TPI inh: 32; FBA Mtb inh: inactive; BoNT A protease: inactive; BoNT F protease: inconclusive; Anthrax LF inh2: inactive; Autofluor counter: inconclusive

How did CCn1ncc(C2=NOC(C(=O)NCC(C)C)C2)c1C (stereo not drawn) do in these assays?
GDH-TPI inh: inactive; FBA Mtb inh: inactive; BoNT A protease: inactive; BoNT F protease: inactive; Anthrax LF inh2: inactive; Autofluor counter: inactive

What do the screens show for `Cc1cc(Nc2cnc3ccccc3n2)n(-c2ccccc2)n1`?
GDH-TPI inh: inactive; FBA Mtb inh: inactive; BoNT A protease: inactive; BoNT F protease: inactive; Anthrax LF inh2: inactive; Autofluor counter: 17464

Results for O=C(N1CCN(c2ccccc2)CC1)C(F)(F)C(F)F ?
GDH-TPI inh: inactive; FBA Mtb inh: inactive; BoNT A protease: inactive; BoNT F protease: inactive; Anthrax LF inh2: inactive; Autofluor counter: 20656

How did COc1ccc(-c2nc(C#N)c(NCC3CCCO3)o2)cc1OC (stereo not drawn) do in these assays?
GDH-TPI inh: inactive; FBA Mtb inh: 180.2; BoNT A protease: inactive; BoNT F protease: inactive; Anthrax LF inh2: inactive; Autofluor counter: inactive

How did CCOc1ccc(C(=O)Nc2cnn(Cc3ccc(Cl)c(Cl)c3)c2)cc1 do in these assays?
GDH-TPI inh: inactive; FBA Mtb inh: inactive; BoNT A protease: inactive; BoNT F protease: inactive; Anthrax LF inh2: inactive; Autofluor counter: 16229

What do the screens show for `CCOC(=O)C1CCN(Cc2cn(C)nc2-c2ccc(Oc3ccccc3)cc2)CC1`?
GDH-TPI inh: inactive; FBA Mtb inh: inactive; BoNT A protease: inactive; BoNT F protease: inactive; Anthrax LF inh2: inactive; Autofluor counter: inactive

How did CCCOc1ccc(NC(=O)C2CC(=O)N3CCCN=C3S2)cc1 (stereo not drawn) do in these assays?
GDH-TPI inh: inactive; FBA Mtb inh: inactive; BoNT A protease: inactive; BoNT F protease: inactive; Anthrax LF inh2: inactive; Autofluor counter: 23005

What do the screens show for `Cc1nc(-n2ncc(C#N)c2N)c2c3c(sc2n1)CCC3`?
GDH-TPI inh: inactive; FBA Mtb inh: inactive; BoNT A protease: inactive; BoNT F protease: inactive; Anthrax LF inh2: inactive; Autofluor counter: 22751

What do the screens show for `Cc1csc(NC(=O)CNC(=O)OCc2ccccc2)n1`?
GDH-TPI inh: inactive; FBA Mtb inh: inactive; BoNT A protease: inactive; BoNT F protease: inactive; Anthrax LF inh2: inactive; Autofluor counter: inactive

What do the screens show for `COc1ccc(-n2c(SCC(=O)Nc3cc(C)on3)nc3c(c2=O)SCC3)cc1OC`?
GDH-TPI inh: inactive; FBA Mtb inh: inactive; BoNT A protease: inactive; BoNT F protease: inactive; Anthrax LF inh2: inactive; Autofluor counter: inactive

What do the screens show for `O=C(Nc1ccc(CN2CCCCC2)cc1)c1ccc2c(c1)OCO2`?
GDH-TPI inh: inactive; FBA Mtb inh: inactive; BoNT A protease: inactive; BoNT F protease: inactive; Anthrax LF inh2: inactive; Autofluor counter: 20600
